The whole screen tested about 48,000 compounds, of which about 13,000 (27%) showed an effect of 50% or more. Some of the results follow.

For this assay, the system named is Wolbachia pipientis. The assay is described as follows: Anti-Wolbachia Cell-Based Screen. The class given is functional. Further details: scale not given: in the data most compounds retested in dose-response had high values. Conditions: 5 µM.
Regarding `O=C(CCN1CCOC(C(F)(F)F)C1)NCc1cccc(Cl)c1` (stereo unspecified), the “Percent Effect” value is -5.951%. As for `Cc1ccc(CC(=O)N2CCc3nnc(N(C)C)cc3C2)cn1`, the “Percent Effect” value is on record as -3.136%.

As for `CNC(=O)[C@@H]1C[C@H](N)CN1Cc1cc2cc(C)cc(C)c2[nH]c1=O`, the “Percent Effect” value was 27.32%. `Cc1ccc(CN2C[C@H](OCC3CCOCC3)[C@H]3COC[C@H]32)o1.O=C(O)C(F)(F)F`: the “Percent Effect” value was found to be 113.3%.

As to `CCS(=O)(=O)N1CCC2(CC1)CN(Cc1ccccn1)C(=O)CO2.O=C(O)C(F)(F)F`, the “Percent Effect” value is given as -5.616%. On to `Cn1nc(CNC(=O)c2ccc(Cl)cc2)c2c1CCOC2`, for which the “Percent Effect” value is -28.17%.

For `COc1cccc2c1OCC(C(=O)N1CCC(N3CCOC3=O)CC1)C2` (stereo unspecified), the “Percent Effect” value is reported as -3.402%.

In the case of `Cc1noc([C@@]23CCO[C@@H]2CCN(C(=O)CCC(C)C)C3)n1`, the “Percent Effect” value is 4.63%.

In the case of `O=C(NCCc1ccn(-c2ccccc2)n1)N1CCC1`, the “Percent Effect” value is 5.708%. For the compound `O=C1CCC2(CCN(CCSc3ccccc3)CC2)CN1CCCO`, the “Percent Effect” value is recorded as -17.17%. As for `Cc1c[nH]c(C2CCCN(Cc3cccc(C(=O)O)c3)C2)n1` (stereo unspecified), the “Percent Effect” value came out at 79.24%. With `Cc1nc(CNC(=O)CCCc2cccs2)no1`, the “Percent Effect” value is given as -18.16%. For the compound `c1ccc(CNC[C@H]2COCc3nc4cccnc4n32)cc1`, the “Percent Effect” value is listed as 10.55%. Then `N#Cc1ccnc(N2CCC(NCCN3CCCC3)CC2)c1`, with 4.204%; and `CS(=O)(=O)N1CCC2(CC1)CC(CC(=O)NC1CC1)c1ccccc12` (stereo unspecified), with 17.75%; and `O=c1cc(CN(CCO)C2CC2)nc2ccccn12`, with -7.428%. As for `Cc1nccc(N[C@H]2CN(CCS(C)(=O)=O)C[C@@H]2C2CC2)n1`, the “Percent Effect” value was -10.57%.

For `Cc1ccc(CN(C)CC(=O)NC2(C)CCS(=O)(=O)C2)cc1` (stereo unspecified), the “Percent Effect” value was 2.715%. Take `O=C(c1ccc(NCc2ccco2)nc1)N1CCc2ccccc21`: the “Percent Effect” value is 16.32%.

For the compound `COc1c(C)cnc(CNC(=O)CCc2nc3ccccc3[nH]2)c1C`, the “Percent Effect” value came out at 4.531%.

Take `O=c1oc(-c2ccccc2)nn1CN1CCC(N2CCCCC2)CC1`: the “Percent Effect” value is -11.85%. For `CCC1CCCCN1C(=O)Cn1nc(-c2cc(C)oc2C)cc(N)c1=O` (stereo unspecified), the “Percent Effect” value is recorded as 172.7%. Then `COc1ccc(OC)c(CN(Cc2ccco2)Cc2[nH]cnc2C)c1.O=C(O)CC(O)(CC(=O)O)C(=O)O`, with 125%. Then `COCCOc1ccnc(-c2noc([C@@H]3CCCN3CC3CC3)n2)c1`, with -13.12%; and `CCn1cc(CN2CCC(c3[nH]ncc3S(C)(=O)=O)C2)cn1` (stereo unspecified), with 105.5%.

`Cc1nnsc1CN1C[C@@H]2CC[C@H](C1)N(Cc1c(C)noc1C)C2=O`: the “Percent Effect” value is on record as 10.64%. Take `COc1ccccc1CC1CCCN(CCC#N)C1` (stereo unspecified): the “Percent Effect” value is -6.976%.

For the compound `CCC1=NN2C(=N)/C(=C\c3cccn3-c3ccc(Br)cc3)C(=O)N=C2S1`, the “Percent Effect” value worked out at 83.94%.

On to `Cc1ccc(C(=O)N2CCCCC2CN(C)C)cc1` (stereo unspecified), for which the “Percent Effect” value came to 107.2%.

As to `COc1cc(C)c(C(C)NC(=O)c2cccnc2N(C)C)cc1OC` (stereo unspecified), the “Percent Effect” value is recorded as 0.4558%. As to `CCc1ccc(CNC(=O)Nc2cc(C)on2)s1`, the “Percent Effect” value is listed as -14.37%. Consider `Cc1nc(CN2CCc3nc(NC(C)C)nc(C)c3C2)cs1`, for which the “Percent Effect” value is 12.48%.

`CC(=O)NC1CCN(c2ccc(C#N)cc2C(F)(F)F)CC1`: the “Percent Effect” value is 29.91%. Consider `COc1cccc(CCNC(=O)c2ccc(=O)n(C)c2)c1`, for which the “Percent Effect” value is recorded as 11.31%. For `CS(=O)(=O)N1CCO[C@@H]2CN(C(=O)C3CC(F)(F)C3)C[C@@H]2C1`, the “Percent Effect” value amounted to 99.59%.

In the case of `CC(C)c1nc(C(=O)N2CCCC(N)CC2)cs1` (stereo unspecified), the “Percent Effect” value was -4.509%. Under `CCNC(=O)[C@@H]1C[C@@H](NC(=O)c2ccc(C)s2)CN1Cc1ccccn1` stands 112.7%; under `CC(C)c1ncc(CN2CCCC(CO)C2)cn1` (stereo unspecified), -2.469%.

Regarding `NCC1Cc2cccc(-c3nccc(N4CCC(O)CC4)n3)c2O1` (stereo unspecified), the “Percent Effect” value came out at -9.933%. In the case of `Cc1nc(N2CCCC2C(=O)NCc2ccsc2)nc2ccccc12` (stereo unspecified), the “Percent Effect” value was -0.4338%. In the case of `COc1ccc(C(CNC(=O)c2cnc(C)cn2)N2CCOCC2)cc1` (stereo unspecified), the “Percent Effect” value was 15.25%.

Take `CSCC[C@H](NC(C)=O)C(=O)N(C)Cc1ccc(-n2cccn2)cc1`: the “Percent Effect” value was -22.5%. Take `COCCCNC(=O)c1c[nH]c2ccc(OC)cc12`: the “Percent Effect” value was -17.1%.

On to `O=C1NC(C(=O)NCc2cccnc2Oc2ccccc2F)CO1` (stereo unspecified), for which the “Percent Effect” value turned out to be 117.3%. As to `CC(C)COC(=O)N1CC(=O)N(Cc2ccc(Cl)cc2)CC(O)C1` (stereo unspecified), the “Percent Effect” value came out at 87.43%.

With `CN(Cc1cc2n(n1)CCN(C(=O)c1cccnc1)C2)Cc1nccs1`, the “Percent Effect” value was determined as 89.98%.

As for `Cc1nc2n(n1)CC(NCc1nc(-c3cccs3)no1)CC2` (stereo unspecified), the “Percent Effect” value worked out at -19.82%. On to `Cc1nc(CN2CCC3(CC2)NC(=O)CC3c2ccncc2)cs1.O=C(O)C(F)(F)F.O=C(O)C(F)(F)F` (stereo unspecified), for which the “Percent Effect” value is given as 104.7%. On to `O=C(c1cscn1)N1CCC2(CCCN(CCOc3ccccc3)C2)C1` (stereo unspecified), for which the “Percent Effect” value amounted to 112%.

Consider `Cc1nn(C)c(C)c1C1CCCN1Cc1cccc(C(=O)N(C)C)c1` (stereo unspecified), for which the “Percent Effect” value is -5.304%. In the case of `Cc1cc(CN2CCC(C3CCN(CCc4ccccc4)CC3)C2)[nH]n1` (stereo unspecified), the “Percent Effect” value is recorded as -2.584%. Turning to `CC(C)(C)c1cc(=O)n2c(n1)SCC(C(=O)NCc1ccccn1)C2` (stereo unspecified), the “Percent Effect” value worked out at 106.1%. Then `COc1cc(NC(=O)N(C)C(C2CC2)C2CC2)ncn1`, with -1.888%. As to `CCc1ncc2c(n1)CN(Cc1nc(-c3ccsc3)oc1C)CC2`, the “Percent Effect” value is given as 1.537%. Under `Brc1csc(CNCc2nnc3n2CCC3)c1` stands -6.201%; under `Cc1n[nH]c(C)c1-c1nccnc1CC1CCN(C(C)C)CC1`, 127%. In the case of `N#CC1(C(=O)N2CCN(Cc3cscn3)CC2)CCCC1`, the “Percent Effect” value is listed as -7.08%. On to `CCS(=O)(=O)N1CCc2nc(N3CCCC3)nc(N(C)C)c2CC1`, for which the “Percent Effect” value is 3.292%. On to `Cc1noc(CN(Cc2ccc3c(c2)OCCO3)Cc2ccco2)n1`, for which the “Percent Effect” value is reported as -7.452%. On to `O=C1CCC2(CCCN(c3ncnc4[nH]cnc34)C2)CN1CCCO` (stereo unspecified), for which the “Percent Effect” value was determined as -3.767%. As to `CC(C)c1csc(C2CCCN(C(=O)c3ccc(=O)n(C)c3)C2)n1` (stereo unspecified), the “Percent Effect” value turned out to be 2.326%. As for `Cc1cnn(CC2CCCCN2c2ncnc3ccccc23)c1` (stereo unspecified), the “Percent Effect” value turned out to be -9.464%. On to `CC(C)CN1CCC2(C=C(C(=O)N(C)C)c3ccccc32)CC1.O=C(O)C(F)(F)F`, for which the “Percent Effect” value amounted to 90.84%. Consider `CSc1ccc(NS(=O)(=O)c2cnn(C)c2)cn1`, for which the “Percent Effect” value is recorded as -3.394%. Under `Cc1nc[nH]c1CN(Cc1ccccc1)Cc1nccs1` stands 10.51%; under `CCOc1ccc(NS(=O)(=O)c2cc(C)c(C(=O)O)s2)c(C)c1`, 5.769%; under `O=C(c1cscn1)N1CCCC(n2cncn2)C1` (stereo unspecified), 88.79%. Regarding `CCn1cc(C(=O)NCc2csc(Br)c2)cn1`, the “Percent Effect” value is on record as -5.042%.

Regarding `CN(C)CC1CN(Cc2ccsc2)Cc2nccn2C1.O=C(O)C(F)(F)F.O=C(O)C(F)(F)F` (stereo unspecified), the “Percent Effect” value is -11.98%. Regarding `CO[C@H]1CO[C@@]2(CCCN(C(=O)N3CCCC3)C2)C1`, the “Percent Effect” value was found to be 89.24%.

`CCn1cc(Br)c(C(=O)NCc2cccnc2)n1`: the “Percent Effect” value is 4.447%.

The record behind these values is ChEMBL document CHEMBL3988442, “University of Dundee, Small-Polar-MMV Screening Library” (2021).
